An excerpt weighted towards active compounds, which were near 4.1% of everything screened.
Beta apoptosis: beta cell apoptosis inhibition; INS-1E cytokine-induced death, ATP luminescence, 48 h; percent of positive-control rescue, neutral wells zero; protection from apoptosis, % (concentration not given with the values); 0.8% of 300,000 active;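 active = Every replicate reaches about 75%, or at least half do and their mean reaches it too, limit read from the data; inconclusive = At least half of replicates reach the limit but their mean does not; inactive = Under half of replicates reach the limit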;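 note: 0% = cytokine-treated negative control wells and 100% = positive control rescue; higher means more ATP so stronger rescue from cytokine killing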
Mdm2-MdmX inh: human Mdm2/MdmX binding inhibition; SaOS-2 split-luciferase Mdm2/MdmX complementation, luminescence; 3% of 330,000 active; inhibition, % at 8 µM; O15151+Q00987;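 active = inhibition of at least 50% at 8 µM in the primary screen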
Target sequence (O15151 whole entry, looked up): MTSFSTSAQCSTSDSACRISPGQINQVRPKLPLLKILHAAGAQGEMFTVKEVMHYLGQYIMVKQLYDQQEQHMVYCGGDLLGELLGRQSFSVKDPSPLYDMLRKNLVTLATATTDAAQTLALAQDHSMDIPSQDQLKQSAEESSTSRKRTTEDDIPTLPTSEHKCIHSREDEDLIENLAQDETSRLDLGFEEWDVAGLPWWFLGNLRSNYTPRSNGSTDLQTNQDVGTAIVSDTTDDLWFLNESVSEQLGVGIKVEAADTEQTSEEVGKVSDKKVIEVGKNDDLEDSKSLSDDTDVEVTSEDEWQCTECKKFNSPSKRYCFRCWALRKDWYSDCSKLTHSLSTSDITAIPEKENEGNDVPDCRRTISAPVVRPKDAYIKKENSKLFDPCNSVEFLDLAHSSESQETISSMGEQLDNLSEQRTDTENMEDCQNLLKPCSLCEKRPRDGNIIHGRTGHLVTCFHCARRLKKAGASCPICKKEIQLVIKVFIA
Target sequence (Q00987 whole entry, looked up): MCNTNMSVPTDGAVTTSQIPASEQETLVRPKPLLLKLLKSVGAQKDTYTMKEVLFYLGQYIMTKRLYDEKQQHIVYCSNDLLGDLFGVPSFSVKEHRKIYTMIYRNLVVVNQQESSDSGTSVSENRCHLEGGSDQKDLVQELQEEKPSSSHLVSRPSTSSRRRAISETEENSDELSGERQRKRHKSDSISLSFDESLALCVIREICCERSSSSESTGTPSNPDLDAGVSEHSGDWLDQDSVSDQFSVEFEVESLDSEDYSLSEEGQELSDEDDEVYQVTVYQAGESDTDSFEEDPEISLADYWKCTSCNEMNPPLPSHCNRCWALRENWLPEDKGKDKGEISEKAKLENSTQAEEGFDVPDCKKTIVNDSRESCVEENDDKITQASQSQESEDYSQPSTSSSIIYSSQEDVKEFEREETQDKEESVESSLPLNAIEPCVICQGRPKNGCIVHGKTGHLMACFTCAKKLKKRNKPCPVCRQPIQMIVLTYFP
aSyn UTR inh: 5' untranslated region of α-synuclein, MLPCN primary screen. alpha-synuclein 5'UTR reporter, inhibitor activity. inhibition, % (tested at 7.5 µM). 0.82% of 300,000 active; in the data active = inhibition above about 60%; inconclusive = no clear call, values can overlap the other calls;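 note: H4 neuroglioblastoma cells stably carrying SNCA 5'UTR luciferase fusion; 0% = DMSO wells and 100% = positive control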
Bfl-1 A1 inh: inhibitors of the anti-apoptotic protein A1, read as caspase activation | MEF A1-2A-BIM cells, Caspase-Glo 3/7 luminescence, 3 h; percent of clofoctol response, vehicle zero | caspase activation, % (no concentration beside the values) | 0.066% of 330,000 active | AID 2462;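 active = over half of replicate activation scores above 10%, or exactly half above 10 with the replicate mean above 10; inconclusive = replicate mean below 10 yet half the replicates above 10; inactive = over half of replicates below 10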
CSC inhib: cancer stem cell inhibition; cancer stem cell-like cells viability, luminescence; 1.1% of 300,000 active; inhibition, % at 7.5 µM; AID 2717; in the data active = inhibition above about 75%; inconclusive = no clear call, values can overlap the other calls; tested in HMLE shEcad cells
Mdm2 MdmX conf: human Mdm2/MdmX binding inhibition, confirmed; 55% of 10,000 active; inhibition, % at 8 µM; shares compounds with Mdm2-MdmX inh; luminescent assay; in the data active = inhibition above about 40%
Full FLuc ctr: counter-screen for Mdm2/MdmX inhibitors: full-length luciferase | inhibition, % at 8 µM | AID 504607 | 77% of 6,200 active | SaOS-2 full-length luciferase counterscreen, luminescence | shares compounds with Mdm2-MdmX inh;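 active = mean inhibition at 8 µM reaching about 37%, which flags the compound as non-specific, limit read from the data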;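 note: p53-null SaOS-2 cells with luciferase driven by a doxycycline-inducible promoter; compound on cells about two nights before reading with doxycycline added after day one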
The depositor's hits bear a star; u = inconclusive; x = no result given.

SMILES	Beta apoptosis	Mdm2-MdmX inh	aSyn UTR inh	Bfl-1 A1 inh	CSC inhib	Mdm2 MdmX conf	others
Cc1ccc(CSCC(=O)Nc2ccc(N3CCOCC3)cc2N2CCOCC2)cc1	-0.6	-8.6	-6.0	-0.1	-3.5	x
C=CCC[C@@H](Cc1ccc(F)cc1)C(=O)OC[C@H](Cc1c[nH]c2ccccc12)NC(=O)[C@H](CC=C)CC(=O)N(CCO)Cc1ccccc1	x	88.3*	x	x	x	22.5	Full FLuc ctr=74.2*
CC(C)(C)c1ccc(C(=O)O/N=C(\N)c2ccccn2)cc1	-3.8	98.2*	94.0*	1.1	-5.7	97.3*	Full FLuc ctr=28.0
C[C@@]12C(=O)Nc3ccc(Cl)cc3C(=O)N1[C@H]1c3cc(Cl)ccc3OC[C@@H]1[C@@H]2c1ccccc1	12.4	53.3*	x	0.5	27.1	14.2
Cc1ccc(C)c(OCC(=O)Nc2cc(NC(=O)COc3cc(C)ccc3C)cc(C(=O)O)c2)c1	x	7.8	12.7	0.1	-9.3	x
COc1cc2[nH]c3c(Cl)ncnc3c2cc1OC	-14.8	33.1	19.6	-1.6	-17.6	x
CCCCCCCNC(=O)C1(CC2CC(c3ccccc3)=NO2)CCNCC1 (stereo not given)	-4.0	53.9*	x	0.9	21.5	10.6
COc1ccc(S(=O)(=O)N2CCN(C/C=C/c3ccccc3)CC2)cc1F	-0.2	3.8	21.4	0.3	18.3	x
CS(=O)(=O)N(CC(=O)N1CCCCCC1)c1cccc(F)c1	-6.2	13.2	-2.9	1.2	-26.7	x
O=C(COc1ccc(Br)cc1CNCCc1ccccc1)NCc1ccccc1	42.1	55.7*	-16.2	-0.1	30.9	29.6
Cc1c(N=Cc2cccs2)c(=O)n(-c2ccccc2)n1C	2.3	25.5	-5.4	-0.9	-3.8	x
CCCc1cc(=O)oc2cc(OC(C)C(=O)NCC3CCC(C(=O)O)CC3)ccc12 (stereo not given)	6.1	1.3	10.2	1.1	-15.3	x
COc1cc2cc(CN(CCc3cccc(C)c3)C(=S)NCCCN3CCOCC3)c(=O)[nH]c2cc1OC	3.6	22.8	32.2	0.0	-3.4	x
O=C(Nc1ccc(Oc2c(F)c(F)c(F)c(F)c2F)cc1)OC1CCN2Cc3ccccc3N=C12 (stereo not given)	71.0	68.4*	104.4*	-0.1	103.5*	28.6
COc1ccc(-n2cc(CNC3CCN(C)CC3)c(-c3cccc(F)c3)n2)cc1	1.2	66.4*	-7.7	0.2	13.8	57.0*	Full FLuc ctr=40.9*
CC(C)Cn1c(N)c(C(=O)COC(=O)c2cc(C(F)(F)F)nc3c(C(F)(F)F)cccc23)c(=O)n(C)c1=O	-4.6	88.0*	5.8	-1.3	-1.6	5.2
CCOc1ccc(OCc2ccc(C(=O)NN=Cc3ccc[nH]3)cc2)cc1	123.3*	83.5*	x	9.7*	92.2*	73.0*	Full FLuc ctr=28.0
O=C(N/N=C1/CC2CCC1C2)c1cc2ccccc2cc1O (stereo not given)	5.3	51.9*	-21.2	-0.4	8.7	40.8*	Full FLuc ctr=83.0*
Cc1cccc(CN2C(=O)/C(=C\c3ccc(C(=O)NCCN4CCOCC4)cc3)Sc3ccccc32)c1	2.6	80.5*	5.3	-0.1	-16.4	61.1*	Full FLuc ctr=76.2*
CCC[C@H](CN[C@@H](CNC)[C@H](C)O)NCCc1ccc(OC)cc1	2.4	-15.9	7.0	-1.5	11.3	x
COc1cc(C(=O)Oc2c(CN3CCOCC3)cc(Cl)c3cccnc23)cc(OC)c1OC	92.9*	65.2*	78.5*	1.4	20.3	46.0*	Full FLuc ctr=38.6*
Cc1c(NC(=O)COc2c(F)c(F)c(F)c(F)c2F)c(=O)n(-c2ccccc2)n1C	1.7	8.1	3.3	0.3	-8.1	x
Cc1ccc(NC(=O)COc2cccc(Oc3ccccc3)c2)cc1S(=O)(=O)N1CCOCC1	-0.1	8.9	x	0.0	x	x
CCN(CC)S(=O)(=O)c1cc(NC(=O)c2cc(-c3ccccn3)nc3ccccc23)ccc1C	12.2	52.5*	17.0	-0.4	4.4	4.8
CCN(C(=O)CSc1nc2n[nH]c(C)c2c(=N)n1-c1ccc(Cl)c(C)c1)c1cccc(C)c1	34.4	76.1*	48.9	-4.3	42.3	20.9
SMILES	Beta apoptosis	Mdm2-MdmX inh	aSyn UTR inh	Bfl-1 A1 inh	CSC inhib	Mdm2 MdmX conf	others
O=C(Nc1ccc(Cl)cc1)c1cc2c(cc1O)[nH]c1ccccc12	38.7	97.3*	-3.3	0.8	115.6*	92.7*	Full FLuc ctr=58.5*
O=C(O)c1ccccc1OCC1CCCO1 (stereo not given)	-2.2	7.0	1.2	-0.5	6.5	x
COc1cc(/C=C(/C#N)c2nc3ccccc3[nH]2)ccc1OCC(=O)Nc1ccccc1C(C)C	61.8	100.4*	103.5*	10.0*	99.8*	79.2*	Full FLuc ctr=51.7*
O=C(COC(=O)/C=C/c1ccc(C(F)(F)F)cc1)NC1CCS(=O)(=O)C1 (stereo not given)	-1.7	12.4	-2.1	0.0	13.2	x
COc1cc(Nc2c3ccccc3nc3ccccc23)cc(OC)c1OC	38.1	86.1*	34.3	u	31.0	54.8*	Full FLuc ctr=62.1*
COc1cc(-c2noc(C)c2C#Cc2ccccn2)cc(OC)c1OC	1.9	65.4*	85.8*	1.2	82.4*	78.0*	Full FLuc ctr=77.2*
O=C(CC1OC(=O)c2ccccc21)Nc1cc(S(=O)(=O)N2CCOCC2)ccc1OCC(F)(F)F (stereo not given)	x	13.2	-2.0	0.4	-7.1	x
Cc1ccc(NC(=O)c2cnccn2)nc1	3.7	53.4*	-77.6	-0.7	-17.5	-5.3
CC(=O)NC(c1ccco1)c1cc(F)c2cccnc2c1O (stereo not given)	82.0*	56.7*	x	0.4	21.6	49.2*	Full FLuc ctr=44.2*
CCC(=O)Nc1nc(C)c(-c2csc(Nc3ccc(C(=O)O)cc3)n2)s1	x	19.6	3.0	x	x	x
COc1ccc(Br)cc1C(C[N+](=O)[O-])c1c(N)n(C)c(=O)n(C)c1=O (stereo not given)	43.5	50.5*	22.5	0.5	83.4*	9.4
O=C(Nc1cccc(Cl)c1)Nc1cc(S(=O)(=O)N2CCCCC2)ccc1Cl	51.4	89.2*	10.2	-0.4	86.6*	90.8*	Full FLuc ctr=51.4*
CN(C)c1ccc(N2C(=NC(=O)c3ccccc3)SC3CS(=O)(=O)CC32)cc1 (stereo not given)	-5.6	30.7	16.4	1.5	-14.4	x
COc1cc(CN2CCC(C(=O)NCC(C)(C)CN(C)C)CC2)ccc1OCc1ccccc1	x	91.5*	-67.3	0.7	4.0	79.8*	Full FLuc ctr=71.3*
Cc1noc(C)c1C(=O)Nc1cccc(S(=O)(=O)N2CCOCC2)c1	-4.7	-4.2	x	-0.3	5.5	x
COCCN(C(=O)COC(=O)C1(c2ccccc2)CC1)c1c(N)n(CC(C)C)c(=O)[nH]c1=O	x	14.2	3.0	-0.2	-3.1	x
CCOC(=O)C1CCN(C(=O)c2ccc3nc(-c4ccc(OC)cc4)c(-c4ccc(OC)cc4)nc3c2)CC1	17.7	9.4	13.3	0.0	-0.1	x
NC(=O)CC(NC(=O)Cc1ccc(Br)cc1)c1ccc(N2CCC(Cc3ccccc3)CC2)c([N+](=O)[O-])c1 (stereo not given)	70.1	71.1*	39.6	0.3	u	54.6*	Full FLuc ctr=48.2*
CC(=O)c1cccc(N2C(=O)CC(N3CCN(S(=O)(=O)c4ccc(Cl)cc4)CC3)C2=O)c1 (stereo not given)	-6.4	-5.0	x	-0.1	x	x
CN1CCN(CCCNC(=O)c2ccc(/C=C3\Sc4ccccc4N(Cc4ccccc4F)C3=O)cc2)CC1	x	x	7.3	x	x	x

Assay outcomes: PubChem BioAssay, several laboratories
